Values joined by “and” are separate entries in the source; they are usually repeats but may differ in a detail not shown here. Identical values can stand only once. Results filed as inconclusive are left out. Some compounds were tested as several samples or in several runs, with calls that do not always agree. Active and inactive are the calls of the source. Unless noted, calls come from the whole dose curve.
Tests used:
[1] = Nuclear factor erythroid 2-related factor 2/antioxidant responsive element (Nrf2/ARE) small molecule agonists: qHTS cell viability counter screen in human keratinocytes (AID 1919968; active = well fitted curve in the direction sought with a large enough effect in the repeat runs; an effect the other way counts as inactive or inconclusive; note: nearly all actives have a fitted effect of over 55% in size; note: potency is the fitted concentration of half-maximal effect)
In short: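 Viability counter-screen: KeratinoSens reporter cells, DMSO-delivered compounds, 23 h at 37 C, CellTiter-Fluor fluorescence.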

[2] = Nuclear factor erythroid 2-related factor 2/antioxidant responsive element (Nrf2/ARE) small molecule agonists: luciferase reporter gene qHTS assay in human keratinocytes (AID 1919969); note: nearly all actives have a fitted effect of over 35% in size; note: potency is the fitted concentration of half-maximal effect
[3] = molecular target: Gonadotropin-releasing hormone receptor (Homo sapiens) (UniProt P30968); assay: Human gonadotropin-releasing hormone receptor (GnRHR) small molecule agonists, calcium flux assay in GnRHR-HEK293 cells (AID 1920063); note: nearly all actives have a fitted effect of over 35% in size
Sequence of Gonadotropin-releasing hormone receptor (Homo sapiens) (P30968 whole entry, looked up): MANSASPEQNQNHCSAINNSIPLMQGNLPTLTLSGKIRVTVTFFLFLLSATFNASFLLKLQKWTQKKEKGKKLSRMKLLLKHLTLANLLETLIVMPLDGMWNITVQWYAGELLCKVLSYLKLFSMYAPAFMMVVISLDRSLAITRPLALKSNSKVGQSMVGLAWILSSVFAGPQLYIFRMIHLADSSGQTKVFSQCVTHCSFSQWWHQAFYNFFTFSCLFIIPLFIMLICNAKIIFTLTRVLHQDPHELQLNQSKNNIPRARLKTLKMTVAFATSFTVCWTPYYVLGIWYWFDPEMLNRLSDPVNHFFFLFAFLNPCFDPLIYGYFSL
In short: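 Tox21-format agonist screen using human GnRHR-expressing HEK293 cells and a fluorescent calcium dye; kinetic 3-min fluorescence reading after compound addition, 15-point concentration series run in triplicate.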

[4] = molecular target: KiSS-1 receptor (Homo sapiens) (UniProt Q969F8); assay: Human kisspeptin (KISS1R) small molecule agonists, calcium flux assay in KISS1R-HEK293 cells (AID 1920064; active = well fitted curve in the direction sought with a large enough effect in the repeat runs; an effect the other way counts as inactive or inconclusive)
Sequence of KiSS-1 receptor (Homo sapiens) (Q969F8 whole entry, looked up): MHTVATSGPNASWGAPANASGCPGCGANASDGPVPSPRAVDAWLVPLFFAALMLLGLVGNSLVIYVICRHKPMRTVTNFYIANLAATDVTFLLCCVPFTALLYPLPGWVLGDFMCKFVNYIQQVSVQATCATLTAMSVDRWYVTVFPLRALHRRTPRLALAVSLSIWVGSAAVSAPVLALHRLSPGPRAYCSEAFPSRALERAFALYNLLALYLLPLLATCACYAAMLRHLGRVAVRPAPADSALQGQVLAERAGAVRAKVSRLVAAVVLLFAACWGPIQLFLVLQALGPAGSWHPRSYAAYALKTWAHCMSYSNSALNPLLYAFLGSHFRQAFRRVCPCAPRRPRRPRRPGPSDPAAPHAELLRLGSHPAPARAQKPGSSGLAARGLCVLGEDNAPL
In short: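 Intracellular calcium mobilization in KISS1R-HEK293 cells was recorded by fluorescence (Ex/Em 480/540) for 3 min following compound addition to cells pre-loaded 1 h with calcium dye.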

[5] = G protein-coupled receptor (GPCR) small molecule agonists, calcium flux assay: HEK293 wild type cell line counter screen (AID 1920065)
In short: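 In this agonist-mode screen, ATP is the positive control and DMSO the vehicle. Cells grow 18 h before a 1 h dye incubation at 37 C; signal is taken at Ex/Em 480/540 over 3 min.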

[6] = p53 small molecule agonists, cell-based qHTS assay with human liver microsomes: qHTS cell viability counter screen (AID 1963579); note: nearly all actives have a fitted effect of over 45% in size; note: potency is the fitted concentration of half-maximal effect
In short: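 In this multiplexed counter screen, the reporter plates were subsequently treated with CellTiter-Glo so that cell viability, reflected by luminescence, could be recorded for p53RE-bla cells dosed 16 h with compounds under microsomal activation (HLM and NADPH).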

[7] = p53 small molecule agonists, cell-based qHTS assay with rat liver microsomes: qHTS cell viability counter screen (AID 1963580); note: nearly all actives have a fitted effect of over 45% in size
In short: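 p53RE-bla HCT-116 cells were exposed 16 h at 37 C to compounds with rat liver microsomes (0.5 mg/mL) and NADPH (0.5 mg/mL). Viability was measured in the same wells as ATP content by CellTiter-Glo luminescence.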

[8] = molecular target: 5-hydroxytryptamine receptor 2A (Homo sapiens) (UniProt P28223); assay: 5-hydroxytryptamine receptor 2A (HTR2A) small molecule antagonists, cell-based qHTS assay (AID 1963586); note: nearly all actives have a fitted effect of over 45% in size
Sequence of 5-hydroxytryptamine receptor 2A (Homo sapiens) (P28223 whole entry, looked up): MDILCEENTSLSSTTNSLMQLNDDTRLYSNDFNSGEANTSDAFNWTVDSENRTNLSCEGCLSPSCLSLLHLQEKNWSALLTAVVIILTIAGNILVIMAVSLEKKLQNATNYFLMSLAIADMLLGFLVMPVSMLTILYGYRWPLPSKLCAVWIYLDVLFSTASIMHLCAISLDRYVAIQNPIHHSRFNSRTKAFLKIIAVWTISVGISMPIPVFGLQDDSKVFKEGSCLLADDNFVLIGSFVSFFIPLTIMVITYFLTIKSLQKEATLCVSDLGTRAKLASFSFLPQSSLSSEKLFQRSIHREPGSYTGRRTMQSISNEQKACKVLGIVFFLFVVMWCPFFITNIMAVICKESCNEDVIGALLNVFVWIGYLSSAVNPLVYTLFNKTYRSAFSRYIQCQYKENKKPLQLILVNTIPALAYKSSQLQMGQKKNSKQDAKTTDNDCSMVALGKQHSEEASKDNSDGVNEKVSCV
In short: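 Antagonist-mode intracellular calcium assay: DOI (4 nM) added after 5 min compound pre-incubation at room temperature to dye-loaded HTR2A-CHO cells. Fluorescence followed for 3 min, sampled every second.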

[9] = molecular target: 5-hydroxytryptamine receptor 2A (Homo sapiens) (UniProt P28223); assay: 5-hydroxytryptamine receptor 2A (HTR2A) small molecule agonists, cell-based qHTS assay (AID 1963587); note: nearly all actives have a fitted effect of over 30% in size
In short: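 CHO cells stably expressing human HTR2A, plated 18 h, loaded with calcium dye 1 h at 37 C. Agonist mode: compounds added and intracellular calcium fluorescence recorded kinetically for 2 min at 1 sec intervals.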

[10] = molecular target: Muscarinic acetylcholine receptor M1 (Homo sapiens) (UniProt P11229); assay: Cholinergic receptor muscarinic 1 (CHRM1) small molecule antagonists, cell-based qHTS assay (AID 1963588); note: nearly all actives have a fitted effect of over 40% in size; note: potency is the fitted concentration of half-maximal effect
Sequence of Muscarinic acetylcholine receptor M1 (Homo sapiens) (P11229 whole entry, looked up): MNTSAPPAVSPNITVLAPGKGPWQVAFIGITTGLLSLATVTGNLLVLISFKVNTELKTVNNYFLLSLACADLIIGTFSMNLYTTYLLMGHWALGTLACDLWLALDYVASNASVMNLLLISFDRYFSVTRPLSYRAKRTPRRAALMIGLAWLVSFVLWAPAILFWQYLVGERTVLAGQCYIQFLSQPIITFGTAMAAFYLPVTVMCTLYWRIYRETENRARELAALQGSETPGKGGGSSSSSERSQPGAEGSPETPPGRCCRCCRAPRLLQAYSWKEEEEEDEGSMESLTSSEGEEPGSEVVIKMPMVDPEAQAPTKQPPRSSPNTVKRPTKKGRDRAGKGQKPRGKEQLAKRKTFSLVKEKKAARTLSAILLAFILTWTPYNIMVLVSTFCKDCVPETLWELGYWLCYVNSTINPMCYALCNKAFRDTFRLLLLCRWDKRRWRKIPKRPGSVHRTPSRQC
In short: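 CHRM1-CHO calcium-flux assay, antagonist mode. Cells were seeded 18 h, dye-loaded 1 h at 37 C and given compound for 5 min at RT, then acetylcholine was added at 50nM. FDSS fluorescence was read 3 min; 15 concentrations, three runs.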

[11] = molecular target: Muscarinic acetylcholine receptor M1 (Homo sapiens) (UniProt P11229); assay: Cholinergic receptor muscarinic 1 (CHRM1) small molecule agonists, cell-based qHTS assay (AID 1963589); note: nearly all actives have a fitted effect of over 35% in size
In short: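 Stable CHRM1-CHO cells (human receptor) were incubated 18 h, dye-loaded for 1 h at 37 C and exposed to test compounds for agonist activity, with calcium-dependent fluorescence followed kinetically.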

[12] = cAMP Responsive Elements (CRE) small molecule agonists, cell-based qHTS assay (AID 1963590)
In short: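 FRET-based beta-lactamase readout (LiveBLAzer B/G, 2 h RT) quantified CRE activation in HEK 293T CRE-bla cells after 3 h treatment with DMSO-dissolved compounds.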

[13] = cAMP Responsive Elements (CRE) small molecule antagonists, cell-based qHTS assay (AID 1963591; active = well fitted inhibition curve with a large enough effect in the signal ratio in the repeat runs, not every such curve was filed as active; the % refers to the signal ratio)
In short: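 qHTS in CRE-bla HEK 293T cells: compound in DMSO, then 0.25 uM NKH477 (final), 3 h at 37 °C/5% CO2; beta-lactamase FRET read-out after 2 h substrate incubation.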

[14] = molecular target: Beta-2 adrenergic receptor (Homo sapiens) (UniProt P07550); assay: Adrenergic beta2 receptor (ADRB2) small molecule antagonists, cell-based qHTS assay (AID 1963592); note: series mostly up to about 92 µM; nearly all actives have a fitted effect of over 50% in size
Sequence of Beta-2 adrenergic receptor (Homo sapiens) (P07550 whole entry, looked up): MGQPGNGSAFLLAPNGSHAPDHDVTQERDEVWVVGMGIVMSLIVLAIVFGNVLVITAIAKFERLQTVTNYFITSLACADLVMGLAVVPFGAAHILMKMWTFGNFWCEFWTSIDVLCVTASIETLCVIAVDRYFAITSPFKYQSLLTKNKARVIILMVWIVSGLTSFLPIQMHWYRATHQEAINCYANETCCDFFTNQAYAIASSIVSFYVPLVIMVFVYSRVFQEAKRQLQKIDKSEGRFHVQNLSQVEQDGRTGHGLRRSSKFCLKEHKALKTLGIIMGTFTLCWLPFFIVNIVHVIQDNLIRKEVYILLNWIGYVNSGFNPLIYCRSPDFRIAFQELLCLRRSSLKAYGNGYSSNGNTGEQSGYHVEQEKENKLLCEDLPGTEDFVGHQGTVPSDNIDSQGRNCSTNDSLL
In short: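 Cells (CHO, stable ADRB2 overexpression) incubated 18-20hr at 37C; compounds added from DMSO; agonist mix (1nM isoproterenol, 100uM IBMX, 25uM Ro-20-1724) added; 0.5hr RT; d2-cAMP and anti-cAMP-cryptate added; 1hr RT; 665/615 nm read.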

[15] = p53 small molecule agonists, cell-based qHTS assay: qHTS cell viability counter screen (AID 1963581); note: nearly all actives have a fitted effect of over 45% in size; note: potency is the fitted concentration of half-maximal effect
In short: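 Compounds are pinned onto HCT-116 p53RE-bla cells and left 16 h at 37 C. Following the reporter FRET read, ATP is quantified by CellTiter-Glo luminescence after 30 min at room temperature.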

[16] = molecular target: D(2) dopamine receptor (Homo sapiens) (UniProt P14416); assay: Dopamine D2 receptor (DRD2) small molecule agonists, cell-based qHTS assay (AID 1963594); note: nearly all actives have a fitted effect of over 35% in size
Sequence of D(2) dopamine receptor (Homo sapiens) (P14416 whole entry, looked up): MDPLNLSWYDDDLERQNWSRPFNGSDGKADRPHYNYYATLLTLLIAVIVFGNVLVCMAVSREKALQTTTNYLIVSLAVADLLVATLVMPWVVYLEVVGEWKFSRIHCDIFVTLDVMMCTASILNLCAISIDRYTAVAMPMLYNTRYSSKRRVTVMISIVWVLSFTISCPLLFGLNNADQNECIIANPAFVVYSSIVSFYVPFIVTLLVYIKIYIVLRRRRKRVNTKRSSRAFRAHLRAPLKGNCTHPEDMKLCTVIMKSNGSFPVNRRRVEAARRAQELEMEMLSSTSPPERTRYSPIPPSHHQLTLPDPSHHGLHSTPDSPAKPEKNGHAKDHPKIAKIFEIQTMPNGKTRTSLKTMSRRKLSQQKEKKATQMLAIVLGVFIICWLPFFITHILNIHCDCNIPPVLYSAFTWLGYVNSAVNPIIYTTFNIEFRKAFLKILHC
In short: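 HEK293 cells stably expressing human DRD2, pre-treated with PDE inhibitor Ro20-1724 (0.1 mM final) and compound 10 min at room temperature, then stimulated with NKH477 (200nM […]) for 30 min. cAMP read by HTRF (665/620 nm).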

[17] = molecular target: D(2) dopamine receptor (Homo sapiens) (UniProt P14416); assay: Dopamine D2 receptor (DRD2) small molecule antagonists, cell-based qHTS assay (AID 1963595; active = well fitted inhibition curve with a large enough effect in the signal ratio in the repeat runs, with a control signal flat; the % refers to the signal ratio)
In short: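 Antagonism was scored as restored cAMP in HEK293-DRD2 cells. These cells were stimulated with 200 nM NKH477 and 12 nM quinpirole for 30 min at room temperature, in the presence of 0.1 mM Ro20-1724.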

[18] = molecular target: Beta-2 adrenergic receptor (Homo sapiens) (UniProt P07550); assay: Adrenergic beta2 receptor (ADRB2) small molecule agonists, cell-based qHTS assay (AID 1963593);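 note: CHO cells stably overexpressing human ADRB2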
In short: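 CHO cells stably over-expressing ADRB2 were plated overnight at 37C, then dosed with compounds plus a stimulation mix containing 100uM IBMX and 25uM Ro-20-1724 for 0.5hr at room temperature. cAMP was measured by HTRF competition, 1hr.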

Measured: Potency

O=C1Nc2ccccc2C1(c1ccc(O)cc1)c1ccc(O)cc1
active: [2] 386 nM and 841 nM
not listed: [15] | [16] | [17] | [18]
inactive: all other assays above

C[C@]12CCC(=O)C=C1CC[C@@H]1[C@@H]2[C@@H](O)C[C@@]2(C)[C@H]1CC[C@]2(O)C(=O)CO
not listed: [8] | [9] | [10] | [11] | [18]
inactive: all other assays above

C=C(c1ccc(C(=O)O)cc1)c1cc2c(cc1C)C(C)(C)CCC2(C)C
inactive and 12.6 µM (active): [15]
20.4 µM (active) and inactive: [6]
inactive and 18.3 µM (active): [10]
active: [1] 27.3 µM and 23.7 µM
not listed: [9] | [12]
inactive: all other assays above

O=C1c2ccccc2CCc2ccccc21
not listed: [11]
inactive: all other assays above
